Only some compounds are listed: those with a hit (about 3.1% of all), similar ones and a draw of the others.
PLK1 PBD inh – blocks phosphopeptide binding to human PLK1 polo-box domain. P53350. Plk1 PBD binding of FITC phosphopeptide, fluorescence polarization. Potency, µM, for inactives: max response, negative = inhibition, most hits filed as inhibitors. 360,000 compounds, 2.8% hits. AID 720504; also: potency is read from the fitted curve at half-maximal effect; series mostly up to about 57 µM; % is scaled to controls: 0 for no effect and ±100 for the full control effect; nearly all actives have a fitted effect of over 65% in size
Target sequence (P53350 whole entry, looked up, the tested form may be a part): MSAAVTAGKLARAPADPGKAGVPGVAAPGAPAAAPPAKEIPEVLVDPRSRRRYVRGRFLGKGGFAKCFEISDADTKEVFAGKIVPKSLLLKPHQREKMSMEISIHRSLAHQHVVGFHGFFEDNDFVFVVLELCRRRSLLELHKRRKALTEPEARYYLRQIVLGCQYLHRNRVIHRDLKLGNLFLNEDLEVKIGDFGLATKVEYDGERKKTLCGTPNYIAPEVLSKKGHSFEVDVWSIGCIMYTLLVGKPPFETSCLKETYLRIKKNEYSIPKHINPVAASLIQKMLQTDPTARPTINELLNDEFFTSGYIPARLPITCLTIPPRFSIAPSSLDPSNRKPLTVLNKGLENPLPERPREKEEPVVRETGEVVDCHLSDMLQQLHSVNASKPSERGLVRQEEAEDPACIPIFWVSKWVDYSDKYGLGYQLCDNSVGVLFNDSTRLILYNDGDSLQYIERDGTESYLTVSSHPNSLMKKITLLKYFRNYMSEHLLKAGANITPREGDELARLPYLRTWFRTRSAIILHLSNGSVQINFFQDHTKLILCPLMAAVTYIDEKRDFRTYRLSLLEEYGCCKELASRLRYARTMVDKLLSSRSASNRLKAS
Vif-A3G inh – inhibitors of Vif-APOBEC3G interaction | HeLa A3G-eYFP + Vif (tagged APOBEC3G with the HIV-1 protein that degrades it), YFP fluorescence, overnight | Potency, µM (doses to about 46.1 µM), for inactives: at the highest dose activity, negative = active, most hits filed as inhibitors | 410,000 compounds, 0.076% hits | AID 602310; also: potency is read from the fitted curve at half-maximal effect; % is scaled to controls: 0 for no effect and ±100 for the full control effect; nearly all actives have a fitted effect of over 60% in size
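HeLa cells stably expressing Vif and C-terminally eYFP-tagged A3G, seeded overnight at 37 deg C, then exposed to compound by pintool overnight at 37 deg C. Rise in yellow fluorescence (Ex 488/Em 500-530, Acumen) marks blocked Vif-driven A3G degradation.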
TSHR antag – blocks TSH signaling through the human TSH receptor; activity change, negative = inhibition, % at 11.5 µM; 330,000 compounds, 0.2% hits; AID 504810; P16473; TSHR-expressing cells, TSH-stimulated cAMP HTRF, 2 h; stronger effect = lower value;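 active = activity change below a set negative limit, meaning inhibition stronger than a set level, cut at about -70% in these data; inconclusive = activity change between two set negative limits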; also: % is scaled to controls: 0 for no effect and ±100 for the full control effect
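TSHR-expressing cells were treated with compounds, then stimulated with TSH at EC80 (4nM final) for 2 hours at 37 deg C. Cellular cAMP was measured by HTRF competition between lysate cAMP and cAMP-d2 for a cryptate-labelled anti-cAMP antibody.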
VDR inhibitor – inhibitors of human vitamin D receptor; VDR-SRC2-3 peptide fluorescence polarization, 2 h; 400,000 compounds, 0.93% hits; AID 504847; Potency, µM, inactives show max response, negative = inhibition, hits mostly inhibitors; P11473; also: potency is read from the fitted curve at half-maximal effect; % is scaled to controls: 0 for no effect and ±100 for the full control effect
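Reagent solutions, kept cold and dark, are dispensed first; compounds are then pinned in at 23 nl, plates briefly spun, and incubated 2 h at ambient temperature. Inhibition of VDR–SRC2-3 peptide binding is read by fluorescence polarization.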
Vif-APOBEC3F blk – blocks the Vif interaction with APOBEC3F. HeLa A3F-eYFP + Vif (tagged APOBEC3F with the HIV-1 protein that degrades it), YFP fluorescence increase. AID 602313. 390,000 compounds, 0.2% hits. Potency, µM (series often up to 46.1 µM), inactives show top-dose activity, negative = active; also: potency is read from the fitted curve at half-maximal effect; % of control where 0% means no effect; nearly all actives have a fitted effect of over 65% in size
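Fluorescence increase (Ex 488/Em 500-530) after overnight compound treatment at 37 deg C flags inhibition of Vif-driven A3F-eYFP loss in stable HeLa A3F-eYFP/Vif cells seeded overnight beforehand.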
An asterisk follows results filed as active; ? = inconclusive; / = not tested or not shown; ! = a repeat was not active. Unless noted, calls follow the shape of the dose curve; as a rule, active = well fitted curve in the direction sought with a large enough effect; inconclusive = small, poorly fitted or top-dose-only effect, or another doubt; inactive = no such curve, though single readings can be large; an effect the other way counts as inactive or inconclusive.

SMILES	PLK1 PBD inh	Vif-A3G inh	TSHR antag	VDR inhibitor	Vif-APOBEC3F blk
O=C(Cc1ccc(Cl)cc1)NCc1ccccc1Cl	-5%	-8%	6	7%	-4%
CC[C@H](C)[C@H](NC(=O)[C@@H]1CCCN1C(=O)[C@H](Cc1cnc[nH]1)NC(=O)[C@@H](NC(=O)[C@H](Cc1ccc(O)cc1)NC(=O)[C@@H](NC(=O)[C@H](CCCN=C(N)N)NC(=O)CNC)C(C)C)[C@@H](C)CC)C(=O)O	/	/	/	-2%	/
Cc1cnccc1/C=C/c1ccc(N)cc1	/	-4%	/	/	/
CCc1cc(=O)oc2cc(OCC(=O)NCc3ccccn3)ccc12	27µM*	1%	-4	?	-5%
CCN=C1SC(CC(=O)NC2CCCCC2)C(=O)N1CC (stereo not given)	-2%	-1%	-1	6%	-2%
COc1ccc(NC(=O)c2ccco2)cc1NC(=O)c1cc2ccccc2o1	-7%	1%	-14	5%	6%
O=C(Nc1cc(Cl)ccc1Cl)c1cc([N+](=O)[O-])cc(Br)c1O	/	-5%	/	79µM*	/
O=C1C=CC2=C3c4cc(O)c(O)cc4C[C@@]3(O)COC2=C1	/	/	/	11µM*	/
C#CCOCCOCCOCCNc1nc(N2CCOCC2)nc(N2CCN(C(=O)[C@H](Cc3cc4ccccc4[nH]3)n3cc([C@@H](N)Cc4ccc(O)cc4)nn3)CC2)n1	27µM*	-4%	-5	-19%	5%
O=C(CC1S/C(=N/N=C/c2ccco2)NC1=O)Nc1ccccc1 (stereo not given)	-9%	-3%	-5	-2%	-5%
O=C(NCC1CC1)c1ccc2nc(-c3ccoc3)c(-c3ccoc3)nc2c1	/	-6%	/	-7%	/
O=[N+]([O-])c1ccc(Nc2nc(NCCN3CCOCC3)nc(Nc3ccc(I)cc3)n2)cc1	/	-6%	/	/	/
CC(OC(=O)c1ccc2c(=O)n3c(nc2c1)CCC3)C(N)=O (stereo not given)	21µM*	0%	4	-6%	-2%
O=C1/C(=C/c2ccccc2)CCC1C1CCCC1 (stereo not given)	-18%	-1%	-7	2%	-2%
COC(=O)N[C@H](C[N+](=O)[O-])C(C)(C)C	/	/	/	0%	/
COc1ccc(C)cc1NC(=O)c1ccc2c(SCC(=O)O)c3c(nc2c1)CCCC3	-25%	-1%	-31	-11%	6%
CC(C)C[C@@H](NC(=O)[C@@H](Cc1ccccc1)NC(=O)c1cnccn1)B(O)O	/	/	/	14%	/
CC(C)ON([C@@H](C(=O)NO)C(C)C)S(=O)(=O)c1ccc(-c2ccccc2)cc1	/	/	-9	-15%	/
CN1CCC(N(C)C(=S)NC(=O)c2cc(-c3cccc(Br)c3)nc3ccccc23)CC1	21µM*	0%	-6	-28%	-1%
CCOc1ccc(C=Nc2ccc(/C=C/c3ccnc4ccccc34)cc2)cc1OCC	/	-2%	/	/	/
O=C(c1cc(=O)[nH]c2ccccc12)N1CCN(c2cccc(C(F)(F)F)c2)CC1	19µM*	1%	9	?	2%
O=C(Nc1cccc(Cl)c1)N1CCCC1	6µM*	0%	13	18µM*	-2%
O=C(Cc1ccccc1)NC1CCN(C(=O)NCc2ccccc2)CC1	27µM*	-4%	-1	-5%	5%
CNC(=O)CCCCCNS(=O)(=O)c1ccc(C)cc1	19µM*	-1%	2	-9%	5%
N#CCC(=O)Nc1ccc(C(=O)OCC(=O)c2ccc3c(c2)OCO3)cc1	-4%	-5%	11	4%	-8%
NC(=S)NN=C1c2ccccc2-c2c(F)c(F)c(F)c(F)c21	8.4µM*	-13%	/	79µM*	-1%
O=C(Nc1nc(-c2cccs2)cs1)C1=COCCO1	3.4µM*	-13%	-11	?	-14%
CC[C@H](C)[C@H](NC(=O)[C@H](Cc1ccc(O)cc1)NC(=O)[C@H](Cc1cnc[nH]1)NC(=O)[C@H](CCCNC(=N)N)NC(=O)[C@H](CC(C)C)NC(=O)[C@H](C)NC(=O)[C@@H](N)CO)C(=O)N[C@@H](CC(N)=O)C(=O)N[C@@H](CC(C)C)C(=O)N[C@H](C(=O)N[C@H](C(=O)N[C@@H](CCCNC(=N)N)C(=O)N[C@@H](CCC(N)=O)C(=O)N[C@@H](CCCNC(=N)N)C(=O)N[C@@H](Cc1ccc(O)cc1)C(N)=O)[C@@H](C)O)[C@@H](C)CC	/	/	/	-7%	/
O=C(NCc1ccco1)c1cccc2c1C(=O)c1ccc(N3CCC(Cc4ccccc4)CC3)cc1S2(=O)=O	?	?	-12	-8%	10µM*

Bioassay records (PubChem BioAssay)
